Holding throughout (settings): mRNA level, 48 h; actives raise or lower the signal
Read-out in assay [1]: Early growth response protein 1 (EGR1) transcription factor, EGR1 (gene 1958)
The experiment in a line: LTEA_HepaRG_EGR1: Life Technologies and Expression Analysis (LTEA) Assay for Early growth response protein 1 (EGR1) transcription factor using HepaRG (AID 2283490). In short, it runs like this:
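Read-out is EGR1 mRNA level by qRT-PCR, normalized to three housekeeping genes and analysed for gain or loss of signal against 0.5% DMSO. Source cells: human HepaRG, treated 48 h at up to 100 uM in half-log dilutions.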

Read-out in assay [2]: Ezrin (EZR), EZR (gene 7430)
Briefly: LTEA_HepaRG_EZR: Life Technologies and Expression Analysis (LTEA) Assay for Ezrin (EZR) using HepaRG (AID 2283491). In short, it runs like this: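 HepaRG, 48 h chemical exposure, 8-pt half-log series from 100 uM, 0.5% DMSO vehicle, duplicates. Read-out: EZR mRNA by TaqMan qRT-PCR (Fluidigm array), housekeeping-normalized; bidirectional curve fit vs DMSO baseline.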

Read-out in assay [3]: Cytochrome P450 3A7 (Homo sapiens) (UniProt P24462)
The experiment in a line: LTEA_HepaRG_CYP3A7: Life Technologies and Expression Analysis (LTEA) Assay for CYP3A7 using HepaRG (AID 2283492). In short, it runs like this:
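Differentiated HepaRG cells in serum-free induction medium exposed 48 h in duplicate to 8-point half-log series from 100 uM top in 0.5% DMSO. CYP3A7 mRNA by qRT-PCR, normalized to ACTB/GAPDH/POLR2A, bidirectional fit versus DMSO.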

Read-out in assay [4]: CYP3A5 (gene 1577)
The experiment in a line: LTEA_HepaRG_CYP3A5: Life Technologies and Expression Analysis (LTEA) Assay for CYP3A5 using HepaRG (AID 2283493). The method in brief: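 HepaRG plated 48 h, switched to serum-free induction medium, chemicals added 48 h (max 100 uM, half-log, 0.5% DMSO). RNA isolated; CYP3A5 by TaqMan qRT-PCR. Gain/loss vs DMSO.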

Read-out in assay [5]: Fatty Acid-Binding Protein 1 (FABP1), FABP1 (gene 2168)
The experiment in a line: LTEA_HepaRG_FABP1: Life Technologies and Expression Analysis (LTEA) Assay for Fatty Acid-Binding Protein 1 (FABP1) using HepaRG (AID 2283494). The method in brief: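 HepaRG, 48 h post-plating switched to serum-free induction medium, then dosed 48 h (duplicate, 8 pts, ≤100 uM, 0.5% DMSO). RNA → Fluidigm TaqMan qRT-PCR, FABP1 normed to ACTB/GAPDH/POLR2A. Bidirectional curve fit vs DMSO.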

Read-out in assay [6]: Cytochrome P450 4A22 (Homo sapiens) (UniProt Q5TCH4)
Briefly: LTEA_HepaRG_CYP4A22: Life Technologies and Expression Analysis (LTEA) Assay for Cytochrome P450 4A22 (CYP4A22) using HepaRG (AID 2283495). In short, it runs like this: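 Differentiated HepaRG cells in serum-free induction medium exposed 48 h in duplicate to eight half-log concentrations up to 100 uM in 0.5% DMSO. CYP4A22 mRNA quantified by TaqMan qRT-PCR, normalized to ACTB, GAPDH and POLR2A; bidirectional fit versus DMSO.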

Read-out in assay [7]: Cytochrome P450 7A1 (Homo sapiens) (UniProt P22680)
The experiment in a line: LTEA_HepaRG_CYP7A1: Life Technologies and Expression Analysis (LTEA) Assay for Cytochrome P450 7A1 (CYP7A1) using HepaRG (AID 2283496). In short, it runs like this: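 HepaRG cells plated 48 h, then switched to serum-free induction medium and exposed in duplicate for 48 h to 8-point half-log series from 100 uM in 0.5% DMSO. CYP7A1 mRNA by qRT-PCR (TaqMan), normalized to ACTB/GAPDH/POLR2A; bidirectional fit versus DMSO.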

Read-out in assay [8]: Glutathione S-Transferase (GSTA2), GSTA2 (gene 2939)
Briefly: LTEA_HepaRG_GSTA2: Life Technologies and Expression Analysis (LTEA) Assay for Glutathione S-Transferase (GSTA2) using HepaRG (AID 2283497). In short, it runs like this:
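HepaRG, 48 h dosing, 8-pt half-log CRC from 100 uM, 0.5% DMSO vehicle, n=2; RNA → Fluidigm TaqMan qRT-PCR; GSTA2 vs ACTB/GAPDH/POLR2A; gain/loss fit vs DMSO.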

Read-out in assay [9]: Glutamate-cysteine ligase catalytic (GCLC), GCLC (gene 2729)
The experiment in a line: LTEA_HepaRG_GCLC: Life Technologies and Expression Analysis (LTEA) Assay for Glutamate-cysteine ligase catalytic (GCLC) using HepaRG (AID 2283498). In short, it runs like this:
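Read-out is GCLC transcript level by Fluidigm-based TaqMan qRT-PCR, normalized to three housekeeping genes and fitted in both directions relative to 0.5% DMSO. Human HepaRG cells received chemicals for 48 h, up to 100 uM.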

Read-out in assay [10]: growth arrest and DNA damage 45 (GADD45G), GADD45G (gene 10912)
The experiment in a line: LTEA_HepaRG_GADD45G: Life Technologies and Expression Analysis (LTEA) Assay for growth arrest and DNA damage 45 (GADD45G) using HepaRG (AID 2283499). The method in brief:
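Differentiated human HepaRG cells, 48 h post-plating, exposed 48 h in serum-free induction medium to 8 half-log concentrations (top 100 uM, 0.5% DMSO) in duplicate. GADD45G mRNA measured by Fluidigm TaqMan qRT-PCR, normalized to ACTB, GAPDH, POLR2A; bidirectional fit versus DMSO.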

Read-out in assay [11]: Glutamate-cysteine ligase regulatory (GCLM), GCLM (gene 2730)
The experiment in a line: LTEA_HepaRG_GCLM: Life Technologies and Expression Analysis (LTEA) Assay for Glutamate-cysteine ligase regulatory (GCLM) using HepaRG (AID 2283500). In short, it runs like this: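 Cells were plated, cultured 48 h, switched to serum-free induction medium, then dosed in duplicate for 48 h at eight half-log concentrations up to 100 uM. RNA was then profiled by qRT-PCR; gain or loss versus DMSO was fitted.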

Read-out in assay [12]: Glutathione S-transferase M3 (GSTM3), GSTM3 (gene 2947)
Briefly: LTEA_HepaRG_GSTM3: Life Technologies and Expression Analysis (LTEA) Assay for Glutathione S-transferase M3 (GSTM3) using HepaRG (AID 2283501). The method in brief:
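Differentiated human HepaRG cells were exposed in duplicate for 48 h in serum-free induction medium, 8 points from 100 uM top in half-log steps, 0.5% DMSO. GSTM3 mRNA was measured by TaqMan qRT-PCR, normalized to ACTB, GAPDH and POLR2A; bidirectional fit versus DMSO.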

Read-out in assay [13]: Heat shock 70 kDa protein 1 (HSPA1A), gene 3303
The experiment in a line: LTEA_HepaRG_HSPA1A: Life Technologies and Expression Analysis (LTEA) Assay for Heat shock 70 kDa protein 1 (HSPA1A) using HepaRG (AID 2283502). In short, it runs like this:
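Readout is HSPA1A transcript level by microfluidic qRT-PCR, normalized to three housekeeping genes and analysed for gain or loss of signal relative to 0.5% DMSO. Human HepaRG cultures received test chemicals for 48 h at up to 100 uM.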

Read-out in assay [14]: 3-Hydroxy-3-Methylglutaryl-CoA Synthase 2 (HMGCS2), HMGCS2 (gene 3158)
Briefly: LTEA_HepaRG_HMGCS2: Life Technologies and Expression Analysis (LTEA) Assay for 3-Hydroxy-3-Methylglutaryl-CoA Synthase 2 (HMGCS2) using HepaRG (AID 2283504). The method in brief:
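Human HepaRG cells in serum-free induction medium were exposed in duplicate for 48 h to 8-point half-log series from 100 uM top in 0.5% DMSO. HMGCS2 mRNA measured by TaqMan qRT-PCR, normalised to ACTB, GAPDH, POLR2A; bidirectional fit versus DMSO.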

Read-out in assay [15]: HGF (gene 3082)
The experiment in a line: LTEA_HepaRG_HGF: Life Technologies and Expression Analysis (LTEA) Assay for Hepatocyte Growth Facto (HGF) using HepaRG (AID 2283505). In short, it runs like this:
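Differentiated HepaRG cells in serum-free induction medium exposed 48 h in duplicate, 8 half-log concentrations from 100 uM in 0.5% DMSO. HGF mRNA by qRT-PCR, normalised to ACTB, GAPDH, POLR2A; bidirectional fitting.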

Read-out in assay [16]: Insulin Like Growth Factor 1 (IGF1), IGF1 (gene 3479)
Briefly: LTEA_HepaRG_IGF1: Life Technologies and Expression Analysis (LTEA) Assay for Insulin Like Growth Factor 1 (IGF1) using HepaRG (AID 2283506). The method in brief:
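HepaRG, plated 48 h, then switched to serum-free induction media; test chemical 8-pt half-log from 100 uM (0.5% DMSO), duplicate, 48 h. Lysis in RLT, TaqMan qRT-PCR, norm. ACTB/GAPDH/POLR2A. Bidirectional fit vs DMSO.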

Read-out in assay [17]: Intercellular Adhesion Molecule 1 (ICAM1), ICAM1 (gene 3383)
Briefly: LTEA_HepaRG_ICAM1: Life Technologies and Expression Analysis (LTEA) Assay for Intercellular Adhesion Molecule 1 (ICAM1) using HepaRG (AID 2283507). The method in brief:
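Differentiated human HepaRG cells in serum-free induction medium exposed 48 h in duplicate to 8 half-log concentrations (top 100 uM, 0.5% DMSO). ICAM1 mRNA quantified by TaqMan qRT-PCR, normalized to ACTB, GAPDH and POLR2A; bidirectional fitting versus DMSO.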

Read-out in assay [18]: Insulin-like growth factor-binding protein 1 (IGFBP1), IGFBP1 (gene 3484)
Briefly: LTEA_HepaRG_IGFBP1: Life Technologies and Expression Analysis (LTEA) Assay for Insulin-like growth factor-binding protein 1 (IGFBP1) using HepaRG (AID 2283508). The method in brief:
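HepaRG cells, plated 48 h then switched to serum-free induction medium, exposed in duplicate for 48 h to 8-point half-log series from 100 uM in 0.5% DMSO. mRNA measured by qRT-PCR, normalized to ACTB/GAPDH/POLR2A; bidirectional fit versus DMSO.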

Read-out in assay [19]: Interleukin 6 (IL6), IL6 (gene 3569)
The experiment in a line: LTEA_HepaRG_IL6: Life Technologies and Expression Analysis (LTEA) Assay for Interleukin 6 (IL6) using HepaRG (AID 2283509). In short, it runs like this:
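HepaRG, ~100,000 cells/well, 48 h pre-culture; serum-free induction medium; cmpd 8-pt half-log from 100 uM, 0.5% DMSO, duplicate, 48 h. Lysis in RLT, TaqMan qRT-PCR; gain or loss vs DMSO.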

Read-out in assay [20]: Hypoxia-inducible factor 1-alpha (Homo sapiens) (UniProt Q16665)
Briefly: LTEA_HepaRG_HIF1A: Life Technologies and Expression Analysis (LTEA) Assay for Hypoxia-inducible factor 1 (HIF1A) Trancription factor using HepaRG (AID 2283503). The method in brief: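 Differentiated HepaRG cells in serum-free induction medium exposed 48 h, in duplicate, to 8-point half-log series from 100 uM in 0.5% DMSO. HIF1A mRNA measured by TaqMan qRT-PCR, normalized to ACTB/GAPDH/POLR2A, fitted bidirectionally versus DMSO.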

Calls of active or inactive are those of the source. Rule for the calls: active = hit-call score of the fitted dose curve at least 0.9, where 1 is the maximum; inactive = score below 0.9.

Sequence of Cytochrome P450 3A7 (Homo sapiens) (P24462 whole entry, looked up): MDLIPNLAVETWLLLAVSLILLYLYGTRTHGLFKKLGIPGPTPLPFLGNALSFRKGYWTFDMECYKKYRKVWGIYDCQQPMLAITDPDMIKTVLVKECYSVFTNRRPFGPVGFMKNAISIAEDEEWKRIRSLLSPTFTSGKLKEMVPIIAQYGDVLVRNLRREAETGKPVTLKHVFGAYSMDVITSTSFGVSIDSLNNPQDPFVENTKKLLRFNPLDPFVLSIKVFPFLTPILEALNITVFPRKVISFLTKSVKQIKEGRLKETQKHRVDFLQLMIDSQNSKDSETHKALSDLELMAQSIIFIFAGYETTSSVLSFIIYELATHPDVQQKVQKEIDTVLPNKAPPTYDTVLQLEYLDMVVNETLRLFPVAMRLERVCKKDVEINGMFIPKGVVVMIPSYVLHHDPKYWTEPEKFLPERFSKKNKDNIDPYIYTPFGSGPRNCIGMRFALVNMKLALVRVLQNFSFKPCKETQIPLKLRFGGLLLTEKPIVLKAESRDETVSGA
Sequence of Hypoxia-inducible factor 1-alpha (Homo sapiens) (Q16665 whole entry, looked up): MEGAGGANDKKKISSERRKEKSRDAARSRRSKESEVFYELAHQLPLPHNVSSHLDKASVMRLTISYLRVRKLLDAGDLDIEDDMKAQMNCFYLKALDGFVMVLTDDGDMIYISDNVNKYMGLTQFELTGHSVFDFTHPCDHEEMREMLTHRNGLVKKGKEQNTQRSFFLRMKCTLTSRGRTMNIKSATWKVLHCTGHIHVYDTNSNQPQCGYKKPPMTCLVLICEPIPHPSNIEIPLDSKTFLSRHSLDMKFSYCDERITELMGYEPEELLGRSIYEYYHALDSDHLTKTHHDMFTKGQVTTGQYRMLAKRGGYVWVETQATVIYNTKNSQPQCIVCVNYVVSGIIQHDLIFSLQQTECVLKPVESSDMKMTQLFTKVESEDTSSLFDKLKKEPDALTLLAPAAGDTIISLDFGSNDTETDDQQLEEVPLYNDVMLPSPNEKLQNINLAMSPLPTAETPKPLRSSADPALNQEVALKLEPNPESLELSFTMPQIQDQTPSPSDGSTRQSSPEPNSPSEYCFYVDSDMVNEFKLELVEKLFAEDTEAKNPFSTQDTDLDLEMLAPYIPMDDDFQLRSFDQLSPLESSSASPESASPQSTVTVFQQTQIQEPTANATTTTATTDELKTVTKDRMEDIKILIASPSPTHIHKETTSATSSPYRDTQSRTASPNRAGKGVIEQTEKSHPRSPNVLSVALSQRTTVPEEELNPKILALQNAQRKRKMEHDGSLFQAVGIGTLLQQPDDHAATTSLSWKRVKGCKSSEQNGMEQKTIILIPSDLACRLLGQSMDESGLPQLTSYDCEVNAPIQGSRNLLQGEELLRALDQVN

Take `CNC(=O)N(C)c1nnc(C(C)(C)C)s1`: the result in assay [1], in assay [2], in assay [3], in [4], in assay [5] and in assay [6] was inactive. The call in [7], in [8], in [9], in assay [10], in [11] and in assay [12] was inactive. Moreover, the molecule was classed as inactive in assay [13], in assay [14], in assay [15], in assay [16], in assay [17] and in assay [18]. Moreover, in [19], the result was inactive.
In the case of `CC(C)N1C(=O)c2ccccc2NS1(=O)=O`, the molecule was called inactive in assay [1], in assay [2], in [3], in assay [4], in assay [5] and in assay [6]. Besides, the molecule was called inactive in assay [7], in [8], in assay [9], in assay [10], in assay [11] and in assay [12]. The call in assay [20], in assay [14], in assay [15], in assay [16], in assay [17] and in assay [18] was inactive. Also, the result in assay [19] was inactive.
As to `N#Cc1c[nH]cc1-c1cccc2c1OC(F)(F)O2`, the AC50 (as a rule, the midpoint of the concentration-response curve, whichever way the signal moves) in [1] was 50 µM (active); in assay [5], 50 µM (active); in assay [6] it was 84.8 µM (active); in [7], 69.9 µM (active); in assay [8] it was 85.6 µM (active); in [11], 93.2 µM (active). In addition, the AC50 in assay [12] was 50 µM (active); in assay [20] it was 83.4 µM (active); in [14] it was 79.3 µM (active); in assay [18] it was 69 µM (active). Also, the result in assay [2], in [3], in assay [4], in [9], in assay [10] and in assay [15] was inactive. Besides, the call in [16], in [17] and in [19] was inactive.
With `CCC(C)n1c(=O)[nH]c(C)c(Br)c1=O` (configuration not stated), the molecule was classed as inactive in assay [1], in assay [2], in assay [3], in assay [9], in [11] and in [12]. The result in assay [13], in assay [20], in assay [15], in [17] and in [19] was inactive. For the same molecule, the concentration at half-maximal activity (AC50) in assay [4] was 20.4 µM (active); in [5], 24.6 µM (active); in assay [6], 7.06 µM (active); in assay [7] it was 23.7 µM (active); in [8] it was 50 µM (active); in [10] it was 30.4 µM (active). In addition, the AC50 in [14] was 29.2 µM (active); in assay [16], 8.53 µM (active); in [18], 18.1 µM (active).

The values above are taken from PubChem BioAssay (EPA / NIEHS).
